Reference: PubChem BioAssay (Tox21)
Values joined by “and” are separate entries in the source; they are usually repeats but may differ in a detail not shown here. Identical values can stand only once. Inconclusive results are not listed. Entries that show only a call come without a potency. More than one record can exist for a structure, and the calls need not agree. Active and inactive are the calls of the source. Unless noted, calls come from the whole dose curve; as a rule, active = well fitted curve in the direction sought with a large enough effect in the repeat runs; inconclusive = weak or mixed curves; inactive = no such curve, though single readings can be large; an effect the other way counts as inactive or inconclusive.

Legend:
[1] = qHTS assay to identify small molecule antagonists of the glucocorticoid receptor (GR) signaling pathway - cell viability counter screen (AID 720693); note: nearly all actives have a fitted effect of over 55% in size; note: potency is the fitted concentration of half-maximal effect
[2] = qHTS assay for identifying genotoxic compounds that show differential cytotoxicity against isogenic chicken DT40 cell lines with known DNA damage response pathways - wild type cell line (AID 743012); note: nearly all actives have a fitted effect of over 60% in size; note: potency is the fitted concentration of half-maximal effect
How it was run: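 CellTiter-Glo luminescence readout of viability in wild type DT40 cells after 40 h compound exposure at 37 C/5% CO2; 300 cells/well; reagent incubated 30 min at room temperature before reading.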

[3] = qHTS assay for identifying genotoxic compounds that show differential cytotoxicity against isogenic chicken DT40 cell lines with known DNA damage response pathways - Rev3 mutant cell line (AID 743014); note: nearly all actives have a fitted effect of over 55% in size; note: potency is the fitted concentration of half-maximal effect
[4] = qHTS assay for identifying genotoxic compounds that show differential cytotoxicity against isogenic chicken DT40 cell lines with known DNA damage response pathways - Rad54/Ku70 mutant cell line (AID 743015); note: nearly all actives have a fitted effect of over 60% in size; note: potency is the fitted concentration of half-maximal effect
[5] = qHTS assay to identify small molecule antagonists of the androgen receptor (AR) signaling pathway - cell viability counter screen (AID 743033; note: nearly all actives have a fitted effect of over 45% in size; note: potency is the fitted concentration of half-maximal effect)
[6] = qHTS assay to identify small molecule antagonists of the androgen receptor (AR) signaling pathway using the MDA cell line - cell viability counter screen (AID 743041; note: nearly all actives have a fitted effect of over 45% in size; note: potency is the fitted concentration of half-maximal effect)
How it was run: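 Cytotoxicity counter screen: MDA-kb2 AR-luc cells, compound + R1881, 16 h, 37C, 0% CO2; CellTiter-Fluor added at 15.5 h, fluorescence read after 30 min.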

[7] = target: Androgen receptor (Homo sapiens) (UniProt P10275); assay: qHTS assay to identify small molecule antagonists of the androgen receptor (AR) signaling pathway (AID 743035; active = well fitted inhibition curve with a large enough effect in the signal ratio in the repeat runs, not every such curve was filed as active; the % refers to the signal ratio; note: potency is the fitted concentration of half-maximal effect)
How it was run: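 AR-bla HEK293 reporter cells; 4 h settle at 37C/5% CO2; compound + R1881 agonist, 16 h at 37C; LiveBLAzer B/G FRET substrate 2 h RT; fluorescence intensity read. qHTS format.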

[8] = target: Androgen receptor (Homo sapiens) (UniProt P10275); assay: qHTS assay to identify small molecule agonists of the androgen receptor (AR) signaling pathway using the MDA cell line (AID 743040; note: nearly all actives have a fitted effect of over 20% in size)
How it was run: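 Luciferase read-out, ONE-Glo, 30 min RT. Cells: MDA-kb2 AR-luc, MMTV promoter with AR and GR response elements. Compound exposure 16 h, 37C, 0% CO2, after 5 h pre-incubation. qHTS agonist mode.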

[9] = target: Androgen receptor (Homo sapiens) (UniProt P10275); assay: qHTS assay to identify small molecule antagonists of the androgen receptor (AR) signaling pathway using the MDA cell line (AID 743042; note: nearly all actives have a fitted effect of over 55% in size; note: potency is the fitted concentration of half-maximal effect)
How it was run: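 MDA-kb2 breast carcinoma cells carrying MMTV-luciferase (AR/GR responsive) were co-treated with compounds and the agonist R1881 for 16 h at 37C. Inhibition read as ONE-Glo luminescence; CellTiter-Fluor fluorescence measured in parallel for cytotoxicity.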

[10] = target: Androgen receptor (Homo sapiens) (UniProt P10275); assay: qHTS assay to identify small molecule agonists of the androgen receptor (AR) signaling pathway (AID 743036; active = well fitted activation curve with a large enough effect in the signal ratio in the repeat runs, with a control signal flat, not every such curve was filed as active; the % refers to the signal ratio)
How it was run: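 Screening used 2,000 AR-bla HEK293 cells per well, treated 16 h at 37C with test compounds in DMSO alongside positive and DMSO-only controls; beta-lactamase activity was then read by LiveBLAzer B/G FRET fluorescence after 2 h at room temperature.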

Androgen receptor (Homo sapiens), sequence (P10275 whole entry, looked up): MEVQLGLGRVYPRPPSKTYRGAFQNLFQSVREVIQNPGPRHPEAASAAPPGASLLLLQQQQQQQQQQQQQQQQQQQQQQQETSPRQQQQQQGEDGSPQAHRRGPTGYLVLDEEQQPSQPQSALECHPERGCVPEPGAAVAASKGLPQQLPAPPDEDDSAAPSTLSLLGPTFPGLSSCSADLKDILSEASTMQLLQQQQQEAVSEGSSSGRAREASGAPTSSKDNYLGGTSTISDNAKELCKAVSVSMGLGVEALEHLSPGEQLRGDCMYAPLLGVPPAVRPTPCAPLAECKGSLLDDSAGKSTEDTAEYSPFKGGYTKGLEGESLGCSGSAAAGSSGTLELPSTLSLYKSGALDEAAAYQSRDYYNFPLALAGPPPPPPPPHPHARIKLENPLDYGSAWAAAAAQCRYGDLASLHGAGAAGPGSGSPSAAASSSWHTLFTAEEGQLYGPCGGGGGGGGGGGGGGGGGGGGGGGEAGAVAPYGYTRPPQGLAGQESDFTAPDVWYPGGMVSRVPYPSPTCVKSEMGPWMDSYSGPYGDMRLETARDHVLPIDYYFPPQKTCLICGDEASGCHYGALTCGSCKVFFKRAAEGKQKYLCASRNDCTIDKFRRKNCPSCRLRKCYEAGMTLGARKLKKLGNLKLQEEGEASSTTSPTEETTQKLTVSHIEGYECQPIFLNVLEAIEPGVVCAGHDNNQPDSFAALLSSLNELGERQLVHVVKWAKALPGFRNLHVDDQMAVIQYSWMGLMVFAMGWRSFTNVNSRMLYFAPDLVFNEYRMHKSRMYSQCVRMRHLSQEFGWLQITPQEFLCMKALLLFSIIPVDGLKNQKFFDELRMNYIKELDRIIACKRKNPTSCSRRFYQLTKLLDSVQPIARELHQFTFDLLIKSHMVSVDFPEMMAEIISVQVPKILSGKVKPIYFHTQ

Row | SMILES | Potency [1] | Potency [2] | Potency [3] | Potency [4] | Potency [5] | Potency [6] | Potency [7] | outcome [8] | Potency [9] | Potency [10]
1 | CCCCN(CCO)CCCC | inactive | inactive | inactive | inactive | inactive | inactive | – | – | – | –
2 | CC(=O)CC(C)=O | inactive | inactive | inactive | inactive | inactive | inactive | – | – | – | –
3 | CCOc1ccc2c(c1)C(C)=CC(C)(C)N2 | inactive | 13.3 µM (active) and 13.7 µM (active) | 26.6 µM (active) and 27.2 µM (active) and 17.2 µM (active) | 21.1 µM (active) and 54.2 µM (active) and 15.4 µM (active) | inactive | – | inactive | inactive | inactive | –
4 | CNCCC(Oc1ccc(C(F)(F)F)cc1)c1ccccc1 (stereo not drawn) | inactive | 5.31 µM (active) and 9.56 µM (active) | 6.68 µM (active) and 6.03 µM (active) | 6.68 µM (active) and 8.52 µM (active) | 48.4 µM (active) | 27.8 µM (active) and 53.8 µM (active) | – | – | – | –
5 | CCc1ccc(C(c2ccc(CC)cc2)C(Cl)Cl)cc1 | inactive | inactive | inactive | inactive | inactive | inactive | – | inactive | inactive | inactive
6 | CCCCCCCCCCCCCC[P+](CCCC)(CCCC)CCCC | 9.72 µM (active) and 4.9 µM (active) | 192 nM (active) and 86.3 nM (active) | 85.8 nM (active) and 61.1 nM (active) | 76.5 nM (active) and 54.5 nM (active) | 866 nM (active) and 977 nM (active) | 21.6 µM (active) and 6.11 µM (active) | – | inactive | 2.16 µM (active) and 1.54 µM (active) | –
7 | Nc1nc2ccccc2[nH]1 | inactive | inactive | inactive | inactive | inactive | inactive | – | – | – | –
8 | COc1cc(C(=S)N2CCOCC2)ccc1O | inactive | inactive | inactive | inactive | inactive | – | – | inactive | inactive | –
9 | CC(=O)C1=C(C)[C@@H]2C[C@@]3(C1)[C@H](C)CC[C@H]3C2(C)C | inactive | inactive | inactive | inactive | inactive | inactive | – | – | – | –
10 | Cc1cc(OCCOCC[N+](C)(C)Cc2ccccc2)ccc1C(C)(C)CC(C)(C)C | 21.3 µM (active) and 17.3 µM (active) | 841 nM (active) and 1.21 µM (active) | 1.19 µM (active) and 682 nM (active) | 1.06 µM (active) and 765 nM (active) | 16.9 µM (active) and 15.4 µM (active) | – | – | inactive | 18.8 µM (active) and 12.1 µM (active) | –
11 | C=CC(=O)OCCCCCCCC | inactive | inactive | inactive | inactive | inactive | inactive | – | – | – | –
12 | C=C(C)C(=O)O | inactive | inactive | inactive | inactive | inactive | inactive | – | – | – | –
13 | c1cc(C(c2ccc(OCC3CO3)cc2)C(c2ccc(OCC3CO3)cc2)c2ccc(OCC3CO3)cc2)ccc1OCC1CO1 (stereo not drawn) | inactive | 20.1 µM (active) and 3.43 µM (active) | 357 nM (active) and 385 nM (active) | 6.34 µM (active) and 3.06 µM (active) | inactive | inactive | – | – | – | –
14 | CCCN[C@H]1CCc2nc(N)sc2C1 | inactive | inactive | inactive | inactive | inactive | inactive | – | – | – | –
15 | COC(=O)[C@H]1[C@H]2C[C@@H]3c4[nH]c5cc(OC)ccc5c4CCN3C[C@H]2C[C@@H](OC(=O)c2cc(OC)c(OC)c(OC)c2)[C@@H]1OC | inactive | 13.3 µM (active) and 17.7 µM (active) | 18.8 µM (active) and 25 µM (active) | 18.8 µM (active) and 24.3 µM (active) and 22.3 µM (active) | inactive and 21.8 µM (active) | inactive | – | – | – | –
16 | Oc1ccc(Cl)cc1Cc1cc(Cl)ccc1O | 39.6 µM (active) and 34.7 µM (active) | 23.7 µM (active) and 39.3 µM (active) and 21.7 µM (active) | 16.8 µM (active) and 31.2 µM (active) and 10.9 µM (active) | 16.8 µM (active) and 31.2 µM (active) and 12.2 µM (active) | 19.8 µM (active) and 11 µM (active) | – | – | inactive | 27.8 µM (active) and 38.6 µM (active) | inactive
17 | CC(=O)Nc1ccc(C(=O)CCl)cc1 | inactive | inactive and 1.72 µM (active) | 1.93 µM (active) | 1.72 µM (active) | inactive | – | – | inactive | inactive | inactive
18 | Nc1cc(S(=O)(=O)O)cc2cc(S(=O)(=O)O)cc(O)c12 | inactive | inactive | inactive and 24.3 µM (active) | inactive and 61.1 µM (active) | inactive | inactive | – | – | – | –
19 | CCCCCCC(O)CCCCCCCCCCC(=O)O (stereo not drawn) | inactive | inactive | inactive | inactive and 48.6 µM (active) | inactive | inactive | – | – | – | –
20 | Cc1ccnc2c1NC(=O)c1cccnc1N2C1CC1 | inactive | inactive | inactive | inactive | inactive | inactive | – | – | – | –

Row | SMILES | Potency [1] | Potency [2] | Potency [3] | Potency [4] | Potency [5] | Potency [6] | Potency [7] | outcome [8] | Potency [9] | Potency [10]
21 | CC(COc1ccccc1)N(CCCl)Cc1ccccc1 (stereo not drawn) | inactive | 21.1 µM (active) and 27.3 µM (active) | 13.3 µM (active) and 34.7 µM (active) and 5.45 µM (active) | 23.7 µM (active) and 15.4 µM (active) | inactive | inactive | – | – | – | –
22 | CC(C)(O)CCC(C)(C)O | inactive | inactive | inactive | inactive | inactive | – | – | inactive | inactive | –
23 | CO[Si](OC)(OC)c1ccccc1 | inactive | inactive | inactive | inactive | inactive | inactive | – | – | – | –
24 | O=Nc1ccc(Nc2ccccc2)cc1 | inactive | 3.88 µM (active) and 3.06 µM (active) | 1.23 µM (active) and 1.72 µM (active) | 3.08 µM (active) and 2.17 µM (active) | 17.5 µM (active) and 30.9 µM (active) | 61.4 µM (active) | – | inactive | 54.8 µM (active) | –
25 | Cc1cc(C(C)(C)C)c(O)c(C(C)(C)C)c1 | inactive | inactive | inactive and 30.6 µM (active) | inactive and 27.3 µM (active) | inactive | inactive | – | – | – | –
26 | CC(C)(C)c1cc(C(C)(C)C)c(O)c(C(C)(C)C)c1 | inactive | inactive | inactive | inactive | inactive | inactive | – | – | – | –
27 | C=CS(=O)(=O)O | inactive | inactive | inactive | inactive | inactive | inactive | – | – | – | –
28 | O=C(Oc1ccccc1)c1ccccc1O | inactive | inactive | inactive | inactive and 61.1 µM (active) | inactive | inactive | – | – | – | –
29 | CNC1(C)C2CCC(C2)C1(C)C (stereo not drawn) | inactive | inactive | inactive | inactive | inactive | inactive | – | – | – | –
30 | c1ccc2c(c1)CCCC2C1=NCCN1 (stereo not drawn) | inactive | inactive | inactive | inactive | inactive | inactive | – | – | – | –
31 | c1ccc2n[nH]nc2c1 | inactive | inactive | inactive and 61.1 µM (active) | inactive | inactive | inactive | – | – | – | –
32 | Nc1cc(Cl)c(-c2cc(Cl)c(N)cc2Cl)cc1Cl | 54.9 µM (active) and 49 µM (active) | 5.44 µM (active) and 4.86 µM (active) | 2.43 µM (active) and 5.45 µM (active) | 2.73 µM (active) and 4.33 µM (active) | 43.6 µM (active) and 49 µM (active) | 61.1 µM (active) | 21.9 µM (active) and 17.4 µM (active) | inactive | 54.4 µM (active) and 68.6 µM (active) | –
33 | CCCCCCCCCCCCc1ccccc1O | 21.6 µM (active) and 21.9 µM (active) | 12 µM (active) and 30.6 µM (active) | 7.59 µM (active) and 24.3 µM (active) | 12 µM (active) and 27.3 µM (active) | 24.2 µM (active) and 38.9 µM (active) | – | 21.6 µM (active) | inactive | 54.5 µM (active) | –
34 | CCC(=O)/C=C/C1C(C)=CCCC1(C)C (stereo not drawn) | inactive | inactive | inactive | inactive and 61.1 µM (active) | inactive | inactive | – | – | – | –
35 | NCCO | inactive | inactive | inactive and 68.6 µM (active) | inactive | inactive | inactive | – | – | – | –
36 | CC[C@]1(O)C[C@@H]2CN(CCc3c([nH]c4ccccc34)[C@@](C(=O)OC)(c3cc4c(cc3OC)N(C)[C@H]3[C@@](O)(C(=O)OC)[C@H](OC(C)=O)[C@]5(CC)C=CCN6CC[C@]43[C@@H]65)C2)C1 | inactive | 53.1 nM (active) and 29.8 nM (active) | 53.1 nM (active) and 29.8 nM (active) | 75 nM (active) and 53.1 nM (active) | – | inactive | – | – | – | –
37 | Cc1scc2c1N(C(=O)CN1CCN(C)CC1)c1ccccc1NC2=O | inactive | inactive | inactive | inactive | inactive | inactive | – | – | – | –
38 | O=c1n(CC2CO2)c(=O)n(CC2CO2)c(=O)n1CC1CO1 (stereo not drawn) | inactive | 376 nM (active) and 193 nM (active) | 53.1 nM (active) and 38.6 nM (active) | 944 nM (active) and 217 nM (active) | inactive | inactive | – | – | – | –
39 | CC[C@H]1CN2CCc3cc(OC)c(OC)cc3[C@@H]2C[C@@H]1C[C@H]1NCCc2cc(OC)c(OC)cc21 | 4.92 µM (active) | 18.8 nM (active) and 24.4 nM (active) | 23.7 nM (active) and 19.4 nM (active) | 23.7 nM (active) and 21.8 nM (active) | – | 6.88 µM (active) | – | – | – | –
